Laboratory results as given in a collection of fitness landscapes (doi:10.1016/j.celrep.2020.107928).
In all, about 81,000 sequences were measured (“one-hybrid fitness for binding NBS DNA”: median about -0.1, highest 2% from about 0.36 on). For the sample, the highest values were picked, then their nearest neighbours and some sequences at random.

B1: Caulobacter ParB omega fusion; a variant is named by its letters at X, in order, B8GW30 (parent)
chain: MESVVVGEPGMSEGRRGLGRGLSALLGEVDAAPAQAPGEQLGGSREAPIEILQRNPDQPRRTFREEDLEDLSNSIREKGVLQPILVRPSPDTAGEYQIVAGERAWRAAQRAGLKTVPIMVRELDDLAVLEIGIIENVQRADLNVLEEALSYKVLMEKFERTQENIAQTIGKSXSHVANXMRLLXLPDEVQSYLVSGELTAXHARAIAAAADPVALAKQIIEGGLSVRETEALARKAPNLSAGKSKGGRPPRVKDTDTQALESDLSSVLGLDVSIDHRGSTGTLTITYATLEQLDDLCNRLTRGI

Variants of: B1
Assay: one-hybrid fitness for binding NBS DNA (the Noc-binding site; scaled: cognate 1, non-cognate 0); higher = stronger binding
Settings: with NBS DNA site
Method in brief: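 In E. coli USO, a HIS3 reporter with its site placed 19 bp from the promoter was used to select Caulobacter ParB variants randomised at four specificity codons. Growth lasted 48 hours at 37°C on histidine-free M9 containing 0.1 mM IPTG and 5 mM 3-AT. Fitness was taken as the log change in variant-to-wild-type read ratio from Illumina sequencing of pre- and post-selection plasmids, rescaled between the non-cognate and cognate sites.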

| Variant | one-hybrid fitness for binding NBS DNA |
| --- | --- |
| WSIE | ≤ 0.2 |
| GCAR | ≤ 0.2 |
| RQSC | ≤ 0.2 |
| YATR | ≤ 0.2 |
| SEFT | ≤ 0.2 |
| STWN | ≤ 0.2 |
| SNPF | ≤ 0.2 |
| LHCS | ≤ 0.2 |
| CNGF | ≤ 0.2 |
| FEEV | ≤ 0.2 |
| LQET | ≤ 0.2 |
| RANS | 0.484 |
| RAWS | 0.262 |
| RADS | ≤ 0.2 |
| RARS | 0.564 |
| RANH | ≤ 0.2 |
| RARH | 0.306 |
| RARN | ≤ 0.2 |
| RAYS | 0.423 |
| RAIS | ≤ 0.2 |
| DPHT | ≤ 0.2 |
| NPRM | ≤ 0.2 |
| HYCF | ≤ 0.2 |
| GLER | ≤ 0.2 |

| Variant | one-hybrid fitness for binding NBS DNA |
| --- | --- |
| NTPI | ≤ 0.2 |
| RCQH | 0.228 |
| RRQH | 0.447 |
| RSQG | ≤ 0.2 |
| RCQG | ≤ 0.2 |
| RRQD | ≤ 0.2 |
| RRQS | 0.69 |
| RRQN | 0.322 |
| RRQG | 0.377 |
| RRQP | ≤ 0.2 |
| PGAA | ≤ 0.2 |
| NLQS | ≤ 0.2 |
| HATK | ≤ 0.2 |
| WPRM | ≤ 0.2 |
| LVQN | ≤ 0.2 |
| DLGR | ≤ 0.2 |
| GFTS | ≤ 0.2 |
| QYVP | ≤ 0.2 |
| EYKR | ≤ 0.2 |
| QYVR | 0.381 |
| NYKR | ≤ 0.2 |
| QYVN | ≤ 0.2 |
| QYKR | 0.99 |
| KYYF | ≤ 0.2 |

| Variant | one-hybrid fitness for binding NBS DNA |
| --- | --- |
| SYTG | ≤ 0.2 |
| PAEC | ≤ 0.2 |
| TFLC | ≤ 0.2 |
| RTER | 0.262 |
| RTGP | ≤ 0.2 |
| RPWR | ≤ 0.2 |
| RTRR | 0.818 |
| RTIR | 0.354 |
| RSWR | 0.27 |
| RCWR | 0.405 |
| RTPR | 0.208 |
| RTGH | 0.271 |
| RTRD | ≤ 0.2 |
| RTYR | 0.522 |
| RTGR | 0.622 |
| WHGR | ≤ 0.2 |
| SVYC | ≤ 0.2 |
| DNYS | ≤ 0.2 |
| AQDG | ≤ 0.2 |
| RTDR | 0.282 |
| RTHM | ≤ 0.2 |
| RTCR | 0.53 |
| RTSR | 0.576 |
| RTCN | ≤ 0.2 |

| Variant | one-hybrid fitness for binding NBS DNA |
| --- | --- |
| RTHR | 0.631 |
| RTNR | 0.744 |
| RTSC | ≤ 0.2 |
| RTCD | ≤ 0.2 |
| RTHG | ≤ 0.2 |
| RTNP | ≤ 0.2 |
| RTSF | ≤ 0.2 |
| MTRH | ≤ 0.2 |
| GPMF | ≤ 0.2 |
| VYNT | ≤ 0.2 |
| NQFD | ≤ 0.2 |
| GLEG | ≤ 0.2 |
| DQKV | ≤ 0.2 |
| ATVV | ≤ 0.2 |
| THMM | ≤ 0.2 |
| RTWR | 0.404 |
| RTQN | ≤ 0.2 |
| RTWP | ≤ 0.2 |
| RTQR | 0.575 |
| RTLR | 0.461 |
| RTQP | ≤ 0.2 |
| RTWD | ≤ 0.2 |
| RTLQ | ≤ 0.2 |
| RTLH | ≤ 0.2 |

| Variant | one-hybrid fitness for binding NBS DNA |
| --- | --- |
| QGED | ≤ 0.2 |
| DAQE | ≤ 0.2 |
| GQLV | ≤ 0.2 |
| RKAG | ≤ 0.2 |
| RKFD | ≤ 0.2 |
| RKFT | 0.437 |
| RSFT | ≤ 0.2 |
| RPFT | ≤ 0.2 |
| RKAK | ≤ 0.2 |
| RCFT | 0.423 |
| RKFH | 0.212 |
| RKAT | 0.643 |
| ALQE | ≤ 0.2 |
| NTTI | ≤ 0.2 |
| VKDD | ≤ 0.2 |
| SFVF | ≤ 0.2 |
| WRVA | ≤ 0.2 |
| QKIH | ≤ 0.2 |
| QRPR | 0.543 |
| QSIR | 0.336 |
| QKPR | 0.271 |
| QRIF | ≤ 0.2 |
| QRID | ≤ 0.2 |
| QCIR | 0.476 |

| Variant | one-hybrid fitness for binding NBS DNA |
| --- | --- |
| QRPN | ≤ 0.2 |
| QPIR | ≤ 0.2 |
| QKIR | 0.37 |
| QRIR | 0.686 |
| HKRE | ≤ 0.2 |
| TTVD | ≤ 0.2 |
| RYII | ≤ 0.2 |
| YVSR | ≤ 0.2 |
| VVAC | ≤ 0.2 |
| CQVS | ≤ 0.2 |
| GESL | ≤ 0.2 |
| PASE | ≤ 0.2 |
| TQWR | ≤ 0.2 |
| YKER | ≤ 0.2 |
| SGPG | ≤ 0.2 |
| RKET | 0.528 |
| RKEN | ≤ 0.2 |
| RSER | ≤ 0.2 |
| RSET | ≤ 0.2 |
| RKES | 0.434 |
| RKEP | ≤ 0.2 |
| RKED | ≤ 0.2 |
| RKER | 0.475 |
| RKEC | ≤ 0.2 |

| Variant | one-hybrid fitness for binding NBS DNA |
| --- | --- |
| TPNM | ≤ 0.2 |
| GAKV | ≤ 0.2 |
| PFSN | ≤ 0.2 |
| GRHM | ≤ 0.2 |
| ESQL | ≤ 0.2 |
| SDYT | ≤ 0.2 |
| TGQV | ≤ 0.2 |
| AFRG | ≤ 0.2 |
| AFCR | ≤ 0.2 |
| QMKH | 0.559 |
| QMQQ | ≤ 0.2 |
| QMKI | 0.322 |
| QMKQ | 0.417 |
| QMKN | 0.4 |
| QMKD | 0.313 |
| QMVQ | 0.283 |
| QMVS | 0.282 |
| QMKF | 0.3 |
| QMKS | 0.668 |
| QMKE | 0.215 |
| QMKP | 0.277 |
| TPAD | ≤ 0.2 |
| RQKV | 0.237 |
| CAYF | ≤ 0.2 |

| Variant | one-hybrid fitness for binding NBS DNA |
| --- | --- |
| LIRD | ≤ 0.2 |
| PIRV | ≤ 0.2 |
| QTDM | ≤ 0.2 |
| QCYM | ≤ 0.2 |
| QKRM | 0.4 |
| QKDM | ≤ 0.2 |
| QHRM | 0.379 |
| QTYM | ≤ 0.2 |
| QKYM | ≤ 0.2 |
| QHDM | ≤ 0.2 |
| QTRM | 0.562 |
| QPRM | ≤ 0.2 |
| QCRM | 0.505 |
| QHQM | ≤ 0.2 |
| IVMP | ≤ 0.2 |
| STQT | ≤ 0.2 |
| NHEL | ≤ 0.2 |
| TDNM | ≤ 0.2 |
| IHYS | ≤ 0.2 |
| RIDA | ≤ 0.2 |
| LSVV | ≤ 0.2 |
| TPRN | ≤ 0.2 |
| NHPC | ≤ 0.2 |
| LYSC | ≤ 0.2 |

| Variant | one-hybrid fitness for binding NBS DNA |
| --- | --- |
| GAPG | ≤ 0.2 |
| PSHR | ≤ 0.2 |
| RVAG | ≤ 0.2 |
| YGRN | ≤ 0.2 |
| AHAS | ≤ 0.2 |
| QSDM | ≤ 0.2 |
| QRRM | 0.589 |
| QMYM | ≤ 0.2 |
| QMDM | ≤ 0.2 |
| QRYM | 0.353 |
| QSRM | 0.402 |
| QMRM | 0.45 |
| QSYM | ≤ 0.2 |
| QRWM | 0.254 |
| PHEA | ≤ 0.2 |
| DNPI | ≤ 0.2 |
| QRHT | 0.789 |
| NRGT | ≤ 0.2 |
| QRDT | 0.671 |
| DRHT | ≤ 0.2 |
| QRGT | 0.822 |
| QTEH | ≤ 0.2 |
| QTET | 0.439 |
| NRHT | ≤ 0.2 |

| Variant | one-hybrid fitness for binding NBS DNA |
| --- | --- |
| QPET | ≤ 0.2 |
| DRGT | ≤ 0.2 |
| LHGL | ≤ 0.2 |
| SEHS | ≤ 0.2 |
| AWHA | ≤ 0.2 |
| AGPD | ≤ 0.2 |
| CCAY | ≤ 0.2 |
| GPLH | ≤ 0.2 |
| DGTS | ≤ 0.2 |
| DRNT | ≤ 0.2 |
| QSET | 0.253 |
| QCET | 0.352 |
| QRET | 0.603 |
| QRWF | ≤ 0.2 |
| QRYT | 0.744 |
| QRWT | 0.707 |
| QRWG | ≤ 0.2 |
| QRNT | 0.822 |
| QWNT | ≤ 0.2 |
| DPRH | ≤ 0.2 |
| TCSP | ≤ 0.2 |
| EGGL | ≤ 0.2 |
| QSFQ | ≤ 0.2 |
| PGPS | ≤ 0.2 |

| Variant | one-hybrid fitness for binding NBS DNA |
| --- | --- |
| LKHN | ≤ 0.2 |
| PPQT | ≤ 0.2 |
| VKFG | ≤ 0.2 |
| DVTN | ≤ 0.2 |
| TRRA | 0.25 |
| LSWG | ≤ 0.2 |
| KASG | ≤ 0.2 |
| PNWS | ≤ 0.2 |
| ISHA | ≤ 0.2 |
| TEKA | ≤ 0.2 |
| QKES | 0.275 |
| QRLT | 0.731 |
| QRRT | 0.863 |
| QACT | 0.363 |
| QILT | 0.236 |
| QFRT | 0.309 |
| QRLM | 0.322 |
| QKEH | ≤ 0.2 |
| QKET | 0.391 |
| QRRE | 0.346 |
| DRCT | ≤ 0.2 |
| QRCT | 0.806 |
| TPVD | ≤ 0.2 |
| FWLS | ≤ 0.2 |

| Variant | one-hybrid fitness for binding NBS DNA |
| --- | --- |
| STAF | ≤ 0.2 |
| DGKR | ≤ 0.2 |
| RSDQ | ≤ 0.2 |
| NRPR | ≤ 0.2 |
| VFEC | ≤ 0.2 |
| SCLN | ≤ 0.2 |
| NRST | ≤ 0.2 |
| DRQT | ≤ 0.2 |
| QRQT | 0.755 |
| QFST | ≤ 0.2 |
| QIQT | 0.283 |
| QRST | 0.772 |
| TYAY | ≤ 0.2 |
| MPCT | ≤ 0.2 |
| SIMW | ≤ 0.2 |
| VASM | ≤ 0.2 |
| GSLP | ≤ 0.2 |
| QIRS | 0.539 |
| QIRD | ≤ 0.2 |
| QIRP | ≤ 0.2 |
| QIRH | 0.44 |
| QIIS | ≤ 0.2 |
| QIYS | 0.27 |
| RWRF | ≤ 0.2 |

| Variant | one-hybrid fitness for binding NBS DNA |
| --- | --- |
| LTWA | ≤ 0.2 |
| KKKG | ≤ 0.2 |
| AEER | ≤ 0.2 |
| QLKT | 0.673 |
| QIVT | 0.236 |
| QAKT | 0.692 |
| QLVT | 0.276 |
| QIKT | 0.574 |
| QAVT | 0.296 |
| QCKT | 0.778 |
| QWKT | 0.25 |
| QPKT | 0.201 |
| LDLK | ≤ 0.2 |
| AVEL | ≤ 0.2 |
| SLSN | ≤ 0.2 |
| QFVT | ≤ 0.2 |
| QHIT | 0.349 |
| QFYT | ≤ 0.2 |
| QEKT | ≤ 0.2 |
| QHVT | 0.327 |
| QSVT | 0.328 |
| QFKT | 0.388 |
| QHKT | 0.732 |
| QSKT | 0.699 |
